# Reference: paper PMC11062922 (Nature Chemical Biology, 2023)
# Where two headings read alike, the source gives them in different places.
# What was measured:
# [1] = test system: STK4; conditions: read-out: apparent Kd, n = 1
# [2] = test system: SYK; conditions: read-out: apparent Kd, n = 1
# [3] = compound concentrations:100 nM and 1000 nM (sheet 'Lestaurtinib' of Supplementary Table 1),run:Lestaurtinib_02482_R1,Plate:MR011
# [4] = compound concentrations:100 nM and 1000 nM (sheet 'Lestaurtinib' of Supplementary Table 1),run:Lestaurtinib_02482_R2,Plate:MR011
# [5] = compound concentrations:100 nM and 1000 nM (sheet 'Lestaurtinib' of Supplementary Table 1),run:Lestaurtinib_02482_R3,Plate:MR011
# [6] = compound concentrations:100 nM and 1000 nM (sheet 'Lestaurtinib' of Supplementary Table 1),run:Lestaurtinib_02487_R1,Plate:MR012
# [7] = compound concentrations:100 nM and 1000 nM (sheet 'Lestaurtinib' of Supplementary Table 1),run:Lestaurtinib_02496_R1,Plate:MR013
# [8] = compound concentrations:100 nM and 1000 nM (sheet 'Lestaurtinib' of Supplementary Table 1),run:Lestaurtinib_02566_R3,Plate:MR014
# [9] = compound concentrations:100 nM and 1000 nM (sheet 'Lestaurtinib' of Supplementary Table 1),run:Lestaurtinib_02577_R3,Plate:MR016
# [10] = compound concentrations:100 nM and 1000 nM (sheet 'Lestaurtinib' of Supplementary Table 1),run:Lestaurtinib_02584_R1,Plate:MR017
# [11] = compound concentrations:100 nM and 1000 nM (sheet 'Lestaurtinib' of Supplementary Table 1),run:Lestaurtinib_02584_R3,Plate:MR017
# [12] = compound concentrations:100 nM and 1000 nM (sheet 'Lestaurtinib' of Supplementary Table 1),run:Lestaurtinib_02601_R1,Plate:MR018
# [13] = compound concentrations:100 nM and 1000 nM (sheet 'Lestaurtinib' of Supplementary Table 1),run:Lestaurtinib_02601_R2,Plate:MR018
# [14] = compound concentrations:100 nM and 1000 nM (sheet 'Lestaurtinib' of Supplementary Table 1),run:Lestaurtinib_02601_R3,Plate:MR018
# [15] = compound concentrations:100 nM and 1000 nM (sheet 'Lestaurtinib' of Supplementary Table 1),run:Lestaurtinib_02606_R1,Plate:MR019
# [16] = compound concentrations:100 nM and 1000 nM (sheet 'Lestaurtinib' of Supplementary Table 1),run:Lestaurtinib_02606_R2,Plate:MR019
# [17] = compound concentrations:100 nM and 1000 nM (sheet 'Lestaurtinib' of Supplementary Table 1),run:Lestaurtinib_02624_R1,Plate:MR020
# [18] = compound concentrations:100 nM and 1000 nM (sheet 'Lestaurtinib' of Supplementary Table 1),run:Lestaurtinib_02741_R2,Plate:MR023
substance,measurement,setting,value
Lestaurtinib,potency estimated from few doses,[1]; [3],34.5 nM
same,potency estimated from few doses,[1]; [4],42.5 nM
same,potency estimated from few doses,[1]; [5],38.1 nM
same,potency estimated from few doses,[1]; [6],33 nM
same,potency estimated from few doses,"[1]; compound concentrations:100 nM and 1000 nM (sheet 'Lestaurtinib' of Supplementary Table 1),run:Lestaurtinib_02487_R3,Plate:MR012",48 nM
same,potency estimated from few doses,[1]; [7],39.4 nM
same,potency estimated from few doses,"[1]; compound concentrations:100 nM and 1000 nM (sheet 'Lestaurtinib' of Supplementary Table 1),run:Lestaurtinib_02496_R3,Plate:MR013",36.6 nM
same,potency estimated from few doses,"[1]; compound concentrations:100 nM and 1000 nM (sheet 'Lestaurtinib' of Supplementary Table 1),run:Lestaurtinib_02566_R2,Plate:MR014",53.6 nM
same,potency estimated from few doses,[1]; [8],36.8 nM
same,potency estimated from few doses,"[1]; compound concentrations:100 nM and 1000 nM (sheet 'Lestaurtinib' of Supplementary Table 1),run:Lestaurtinib_02572_R2,Plate:MR015",38.4 nM
same,potency estimated from few doses,"[1]; compound concentrations:100 nM and 1000 nM (sheet 'Lestaurtinib' of Supplementary Table 1),run:Lestaurtinib_02572_R3,Plate:MR015",51.5 nM
same,potency estimated from few doses,[1]; [9],26.1 nM
same,potency estimated from few doses,[1]; [10],32.3 nM
same,potency estimated from few doses,"[1]; compound concentrations:100 nM and 1000 nM (sheet 'Lestaurtinib' of Supplementary Table 1),run:Lestaurtinib_02584_R2,Plate:MR017",37.7 nM
same,potency estimated from few doses,[1]; [11],39.7 nM
same,potency estimated from few doses,[1]; [12],47.3 nM
same,potency estimated from few doses,[1]; [13],41.1 nM
same,potency estimated from few doses,[1]; [14],51.2 nM
same,potency estimated from few doses,[1]; [15],38.6 nM
same,potency estimated from few doses,[1]; [16],55.6 nM
same,potency estimated from few doses,[1]; [17],48.3 nM
same,potency estimated from few doses,"[1]; compound concentrations:100 nM and 1000 nM (sheet 'Lestaurtinib' of Supplementary Table 1),run:Lestaurtinib_02724_R1,Plate:MR021",52.4 nM
same,potency estimated from few doses,"[1]; compound concentrations:100 nM and 1000 nM (sheet 'Lestaurtinib' of Supplementary Table 1),run:Lestaurtinib_02724_R2,Plate:MR021",41.4 nM
same,potency estimated from few doses,"[1]; compound concentrations:100 nM and 1000 nM (sheet 'Lestaurtinib' of Supplementary Table 1),run:Lestaurtinib_02724_R3,Plate:MR021",39.8 nM
same,potency estimated from few doses,[1]; [18],36.2 nM
same,potency estimated from few doses,"[1]; compound concentrations:100 nM and 1000 nM (sheet 'Lestaurtinib' of Supplementary Table 1),run:Lestaurtinib_02748_R2,Plate:MR024",31.7 nM
same,potency estimated from few doses,"[1]; compound concentrations:100 nM and 1000 nM (sheet 'Lestaurtinib' of Supplementary Table 1),run:Lestaurtinib_02748_R3,Plate:MR024",40.9 nM
same,potency estimated from few doses,"[1]; compound concentrations:100 nM and 1000 nM (sheet 'Lestaurtinib' of Supplementary Table 1),run:Lestaurtinib_02752_R1,Plate:MR025",51.5 nM
same,potency estimated from few doses,"[1]; compound concentrations:100 nM and 1000 nM (sheet 'Lestaurtinib' of Supplementary Table 1),run:Lestaurtinib_02752_R2,Plate:MR025",36.2 nM
same,potency estimated from few doses,"[1]; compound concentrations:100 nM and 1000 nM (sheet 'Lestaurtinib' of Supplementary Table 1),run:Lestaurtinib_02752_R3,Plate:MR025",35.9 nM
same,potency estimated from few doses,"[1]; compound concentrations:100 nM and 1000 nM (sheet 'Lestaurtinib' of Supplementary Table 1),run:Lestaurtinib_02766_R2,Plate:MR027",45.4 nM
same,potency estimated from few doses,"[1]; compound concentrations:100 nM and 1000 nM (sheet 'Lestaurtinib' of Supplementary Table 1),run:Lestaurtinib_02768_R1,Plate:MR028",43.2 nM
same,potency estimated from few doses,"[1]; compound concentrations:100 nM and 1000 nM (sheet 'Lestaurtinib' of Supplementary Table 1),run:Lestaurtinib_02795_R2,Plate:MR022",29.7 nM
same,potency estimated from few doses,"[1]; compound concentrations:100 nM and 1000 nM (sheet 'Lestaurtinib' of Supplementary Table 1),run:Lestaurtinib_02802_R1,Plate:MR029",34.7 nM
same,potency estimated from few doses,"[1]; compound concentrations:100 nM and 1000 nM (sheet 'Lestaurtinib' of Supplementary Table 1),run:Lestaurtinib_02896_R1,Plate:MR030",35.8 nM
same,potency estimated from few doses,"[1]; compound concentrations:100 nM and 1000 nM (sheet 'Lestaurtinib' of Supplementary Table 1),run:Lestaurtinib_03172_R1,Plate:MR031",30.6 nM
same,potency estimated from few doses,"[1]; compound concentrations:100 nM and 1000 nM (sheet 'Lestaurtinib' of Supplementary Table 1),run:Lestaurtinib_03172_R2,Plate:MR031",38.8 nM
same,potency estimated from few doses,"[1]; compound concentrations:100 nM and 1000 nM (sheet 'Lestaurtinib' of Supplementary Table 1),run:Lestaurtinib_03172_R3,Plate:MR031",35.2 nM
same,potency estimated from few doses,"[1]; compound concentrations:100 nM and 1000 nM (sheet 'Lestaurtinib' of Supplementary Table 1),run:Lestaurtinib_03252_R2,Plate:MR032",45.6 nM
same,potency estimated from few doses,"[1]; compound concentrations:100 nM and 1000 nM (sheet 'Lestaurtinib' of Supplementary Table 1),run:Lestaurtinib_03260_R1,Plate:MR033",38.2 nM
same,potency estimated from few doses,"[1]; compound concentrations:100 nM and 1000 nM (sheet 'Lestaurtinib' of Supplementary Table 1),run:Lestaurtinib_03260_R2,Plate:MR033",47.5 nM
same,potency estimated from few doses,"[2]; compound concentrations:100 nM and 1000 nM (sheet 'Lestaurtinib' of Supplementary Table 1),run:Lestaurtinib_02339_R1,Plate:MR001",511 nM
same,potency estimated from few doses,"[2]; compound concentrations:100 nM and 1000 nM (sheet 'Lestaurtinib' of Supplementary Table 1),run:Lestaurtinib_02364_R1,Plate:MR002",481 nM
same,potency estimated from few doses,"[2]; compound concentrations:100 nM and 1000 nM (sheet 'Lestaurtinib' of Supplementary Table 1),run:Lestaurtinib_02364_R3,Plate:MR002",486 nM
same,potency estimated from few doses,"[2]; compound concentrations:100 nM and 1000 nM (sheet 'Lestaurtinib' of Supplementary Table 1),run:Lestaurtinib_02367_R1,Plate:MR003",140 nM
same,potency estimated from few doses,"[2]; compound concentrations:100 nM and 1000 nM (sheet 'Lestaurtinib' of Supplementary Table 1),run:Lestaurtinib_02381_R1,Plate:MR004",206 nM
same,potency estimated from few doses,"[2]; compound concentrations:100 nM and 1000 nM (sheet 'Lestaurtinib' of Supplementary Table 1),run:Lestaurtinib_02381_R2,Plate:MR004",170 nM
same,potency estimated from few doses,"[2]; compound concentrations:100 nM and 1000 nM (sheet 'Lestaurtinib' of Supplementary Table 1),run:Lestaurtinib_02381_R3,Plate:MR004",440 nM
same,potency estimated from few doses,"[2]; compound concentrations:100 nM and 1000 nM (sheet 'Lestaurtinib' of Supplementary Table 1),run:Lestaurtinib_02407_R1,Plate:MR005",189 nM
same,potency estimated from few doses,"[2]; compound concentrations:100 nM and 1000 nM (sheet 'Lestaurtinib' of Supplementary Table 1),run:Lestaurtinib_02407_R2,Plate:MR005",134 nM
same,potency estimated from few doses,"[2]; compound concentrations:100 nM and 1000 nM (sheet 'Lestaurtinib' of Supplementary Table 1),run:Lestaurtinib_02407_R3,Plate:MR005",157 nM
same,potency estimated from few doses,"[2]; compound concentrations:100 nM and 1000 nM (sheet 'Lestaurtinib' of Supplementary Table 1),run:Lestaurtinib_02422_R2,Plate:MR006",507 nM
same,potency estimated from few doses,"[2]; compound concentrations:100 nM and 1000 nM (sheet 'Lestaurtinib' of Supplementary Table 1),run:Lestaurtinib_02422_R3,Plate:MR006",218 nM
same,potency estimated from few doses,"[2]; compound concentrations:100 nM and 1000 nM (sheet 'Lestaurtinib' of Supplementary Table 1),run:Lestaurtinib_02437_R2,Plate:MR007",500 nM
same,potency estimated from few doses,"[2]; compound concentrations:100 nM and 1000 nM (sheet 'Lestaurtinib' of Supplementary Table 1),run:Lestaurtinib_02438_R2,Plate:MR008",161 nM
same,potency estimated from few doses,"[2]; compound concentrations:100 nM and 1000 nM (sheet 'Lestaurtinib' of Supplementary Table 1),run:Lestaurtinib_02443_R1,Plate:MR009",437 nM
same,potency estimated from few doses,"[2]; compound concentrations:100 nM and 1000 nM (sheet 'Lestaurtinib' of Supplementary Table 1),run:Lestaurtinib_02473_R1,Plate:MR010",478 nM
same,potency estimated from few doses,"[2]; compound concentrations:100 nM and 1000 nM (sheet 'Lestaurtinib' of Supplementary Table 1),run:Lestaurtinib_02473_R2,Plate:MR010",446 nM
same,potency estimated from few doses,"[2]; compound concentrations:100 nM and 1000 nM (sheet 'Lestaurtinib' of Supplementary Table 1),run:Lestaurtinib_02473_R3,Plate:MR010",416 nM
same,potency estimated from few doses,[2]; [3],523 nM
same,potency estimated from few doses,[2]; [4],462 nM
same,potency estimated from few doses,[2]; [5],432 nM
same,potency estimated from few doses,[2]; [6],598 nM
same,potency estimated from few doses,"[2]; compound concentrations:100 nM and 1000 nM (sheet 'Lestaurtinib' of Supplementary Table 1),run:Lestaurtinib_02487_R2,Plate:MR012",495 nM
same,potency estimated from few doses,[2]; [7],515 nM
same,potency estimated from few doses,"[2]; compound concentrations:100 nM and 1000 nM (sheet 'Lestaurtinib' of Supplementary Table 1),run:Lestaurtinib_02496_R2,Plate:MR013",579 nM
same,potency estimated from few doses,"[2]; compound concentrations:100 nM and 1000 nM (sheet 'Lestaurtinib' of Supplementary Table 1),run:Lestaurtinib_02566_R1,Plate:MR014",297 nM
same,potency estimated from few doses,[2]; [8],134 nM
same,potency estimated from few doses,"[2]; compound concentrations:100 nM and 1000 nM (sheet 'Lestaurtinib' of Supplementary Table 1),run:Lestaurtinib_02577_R1,Plate:MR016",260 nM
same,potency estimated from few doses,[2]; [9],149 nM
same,potency estimated from few doses,[2]; [10],473 nM
same,potency estimated from few doses,[2]; [11],401 nM
same,potency estimated from few doses,[2]; [12],420 nM
same,potency estimated from few doses,[2]; [13],553 nM
same,potency estimated from few doses,[2]; [14],462 nM
same,potency estimated from few doses,[2]; [15],388 nM
same,potency estimated from few doses,[2]; [16],511 nM
same,potency estimated from few doses,"[2]; compound concentrations:100 nM and 1000 nM (sheet 'Lestaurtinib' of Supplementary Table 1),run:Lestaurtinib_02606_R3,Plate:MR019",488 nM
same,potency estimated from few doses,[2]; [17],402 nM
same,potency estimated from few doses,"[2]; compound concentrations:100 nM and 1000 nM (sheet 'Lestaurtinib' of Supplementary Table 1),run:Lestaurtinib_02624_R2,Plate:MR020",440 nM
same,potency estimated from few doses,"[2]; compound concentrations:100 nM and 1000 nM (sheet 'Lestaurtinib' of Supplementary Table 1),run:Lestaurtinib_02624_R3,Plate:MR020",215 nM
same,potency estimated from few doses,"[2]; compound concentrations:100 nM and 1000 nM (sheet 'Lestaurtinib' of Supplementary Table 1),run:Lestaurtinib_02741_R1,Plate:MR023",395 nM
same,potency estimated from few doses,[2]; [18],396 nM
same,potency estimated from few doses,"[2]; compound concentrations:100 nM and 1000 nM (sheet 'Lestaurtinib' of Supplementary Table 1),run:Lestaurtinib_02741_R3,Plate:MR023",236 nM
